Measured potencies and affinities stand elsewhere. Calls of active or inactive are those of the source. No rule for the calls is given here.

The test can be described thus: HEK293 cell viability loss – plate reader, cherry-pick, cytotoxicity control, dose response (AID 651899).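 Also: cells exposed to compound for 48 hours.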 To be noted: series mostly up to 26 µM.
As for `Cc1ccc(NC(=O)CSc2nc(=O)n(CCCN3CCOCC3)c3c2CCCC3)cc1F`, the outcome was inactive.

In the case of `Cc1nc2nc(SCC(=O)NCCCN3CCOCC3)nn2c(C)c1Cc1ccccc1`, the call was inactive.

Turning to `Cc1ccc(Cc2c(C)nc3nc(SCC(=O)NCc4ccco4)nn3c2C)cc1`, the outcome was inactive.

As to `O=C(CSc1nc2ccccc2c(=O)n1-c1ccccc1)N1CCN(CCO)CC1`, the molecule was called inactive.

Take `CC(CNC(=O)CCCn1ncn2c(cc3occc32)c1=O)c1ccccc1` (stereo unspecified): the molecule was called inactive.

Regarding `Cc1c(OC(C)C(=O)NCc2ccccn2)ccc2c3c(c(=O)oc12)CCC3` (stereo unspecified), the result was inactive.

With `O=C(c1cccc(F)c1)N1CC[C@@H]2[C@@H](CO)Nc3ccc(-c4cccc(F)c4)cc3[C@@H]21`, the molecule was classed as inactive.

`C[C@@H](C(=O)N1CCN(Cc2ccc3c(c2)OCO3)CC1)n1nnc2ccccc2c1=O`: the call was inactive.

Take `CCOCCCNC(=O)CSc1nc2nc(C)c(Cc3ccccc3)c(C)n2n1`: the outcome was inactive.

In the case of `O=C(C[C@@H]1C[C@H]2c3cc(NC(=O)c4cccnc4)ccc3O[C@H]2[C@@H](CO)O1)NCc1cc(F)ccc1F`, the call was inactive.

On to `CC(=O)c1ccc(C(=O)N2CCCC(CCC(=O)N(C)CCc3ccccn3)C2)s1` (stereo unspecified), for which the outcome was inactive.

For the molecule `Nn1c(SC/C=C/c2ccccc2)nnc1-c1cccnc1`, the call was inactive.

Regarding `O=C(Nc1ccc2snnc2c1)N1CCN(c2ccccc2)CC1`, the molecule was classed as inactive.

On to `COc1ccc(CCNC(=O)c2cnc3n(c2=O)CCS3)cc1OC`, for which the molecule was called inactive.

As to `CNC(=O)C[C@H]1CC[C@@H]2[C@H](COC[C@@H](O)CN2C(=O)Nc2ccc(Cl)c(Cl)c2)O1`, the outcome was inactive.

For the molecule `O=C(Nc1ccc(NS(=O)(=O)c2ccccc2)cc1)c1cccnc1`, the call was inactive.

(Values after PubChem BioAssay AID651899 (Broad Institute, 2012).)
